Measurements from PubChem BioAssay AID1508600 (Functional Genomics Laboratory (NCATS/FGL), 2020).
The whole screen tested about 53,000 sequences, of which about 3,700 (7%) were called active.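 How the source made its calls: active means gene knockdowns whose robust z-score for IL-1 alpha signal is at least 2 or at most -2, so actives lie on both sides; inactive means the rest.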 Many of the other results were omitted from the sample, so actives are more common in it than they were.

assay: Components of the Cytosolic LPS Sensing Pathway: Gene Identification via Genome-wide siRNA Screen; conditions: RAW264.7 macrophages, IL-1a HTRF, actives lie on both sides, screened at 100 nM (by protocol), cells primed 5 h with Pam3CSK4 first;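 further: robust z of the log signal after scaling to non-targeting control siRNA wells of the plate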
How it was run: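 Knockdown: 100 nM siRNA, 48h, RAW264.7. Stimulation: Pam3CSK4 5 h, then LipidA via TransIT-TKO 24 h. Output: supernatant IL-1a HTRF, negative-control-normalized, log robust z-score; viability by CellTiter-Glo.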

z-score, active:
GCUAGUACUAUUACCUGCUTT against Enkd1 2.17
GCCCUACCAAAGACACUAGTT against Lrch4 -2.31
CCGAUGACGAACAGUUUGATT against Eif4ebp3 2.08
GGUGAUGAAAGGGAAUGGCTT against Rnf25 -2.53
GUCUGUCAUUUGUGGAAAUTT against Olfr1495 -2.17
GGCUGGUAUCUUUCAGAGUTT against Cox6c 2.2
GCCUAAGGGAGACUCUUUGTT against Ano7 -2.02
CGUUGCUGUUGUGGUCUUGTT against Olfr1232 -2.71
CGGUUCUGGUGCAUUCACATT against Olfr242 -2.06
GCUUUAUGGGAGACAAAGGTT against 1700022I11Rik 2.53
GGCCUGUCCAAAGAAGUGATT against E2f3 2.2
GGAGUUGAAUGGCUCUGGATT against Usp26 -2.11
GGAAAGAAGAUCGAUUACATT against Atp11c 2.22
GGCACACACAUCAAAAGGATT against A530021J07Rik -2.63
GCAAAUGUCUCGGAAAGAATT against Cdk11b -2.18
GGCCGGUGCCUUUUAUUCUTT against Spib 3.26
GGGUAUUCCUUCCAACACCTT against Lrrc4 -2.14

z-score, inactive:
GGGCAUCCUGGAUCAUCAUTT against Nlrp6 -1.64
GGGAGUUAUUUAAGAUUCUTT against Has1 0.0567
GGACAAUGUGGUGCUGUCCTT against Slc34a3 0.492
GGUUUCGUCUUGAUAUCUATT against Trpc1 -0.417
CCCAUGCUUGGAAUAAUUATT against Man1a 0.00246
GGCAUUCACCAUACAAUGATT against Ufm1 0.687
GUGAGAAGUUGUGUAGAGCTT against Fmc1 1.84
GCGUGGACGAAUGGAAACATT against Mapk13 -0.942
GACACCCUGUGACACCAAGTT against Sprr1b -0.597
GGACUUAAGUACAAAGAUCTT against Sap18 1.46
GGUCAUAAGAAGCUCAAGATT against Serpinb9d 0.268
GGGACACAUACUGUAGUAUTT against Pspc1 0.00343
GCUUGUUGCCUAGGACCUATT against Eif1ad -1.14
GGAACCUAUCCAAGAAGUATT against Ckap2 0.428
GGCAACAAUAGUUCAGAAGTT against Rps6ka5 1.5
CGACACACCUAGCUAAACCTT against Dgkeos -1.98
GGUUGUACUGAGUAGCUGGTT against Slc7a4 0.997
GGGAAAAGAUCGACAAAGATT against Plk2 -0.217
GGGAAACGUGAAUUAGUAATT against 1110051M20Rik -1.23
GGUCAUCGGGAGGUUUGAATT against Nfkbil1 -0.0141
GCGACUUAGAAAAGAACAGTT against Ccdc58 1.91
GCCAACGAAAAAUGACCUCTT against Wnt2 -0.046
CCAAUAUCUCCAAAUAGAATT against Atp8b1 -0.974
GGUGCUAAAAAUGAGCCUUTT against Urm1 -1.66
CCAGCCAGACUGAAAAAGCTT against Stmnd1 -0.652
GCCAGGAAUAGUGAUUAUUTT against Atp11c -1.19
GGUCUUGGUCCCUGAGAAATT against Ddit4l 0.23
GGAGAAUAAGCAAAUCCUUTT against Cfap20dc -0.937
GGACAGUGUAGUCAAAAAATT against Cx3cr1 0.149
CCAUUUAUGGAAUACACCUTT against Tmem150b 0.0118
GGCGAAAUGGUAAACCGAGTT against Adgrg2 0.0183
GGAAUACGACAGAACUCCATT against Extl1 0.218
GGAACUAUCACGUGUUCUATT against Myo7a 0.837
GGGAACUGACAAAUGGAAGTT against Samsn1 -0.0777
GCUUCAGGAGCUCUACUGUTT against Catsper3 -0.736
GAGACAGAUAGGCAGAAAATT against Olfr478 -1.02
GCCCUUAUGGACGAAAUUUTT against Ang2 0.0523
GGGUCAUUUCCUAUGCAGGTT against Olfr866 -1.24
GGAACAAGGAUGUAAAAUUTT against Olfr1090 -0.751
GCUACUAAAUUCUGUUUUGTT against Nol4l 0.325
CGACGAAGAUAUUUACAGUTT against Vav1 0.504
GCCCAUGUAUCCAAAAGAATT against Cnmd -1.59
GCUACCUCUUGCAUGGGAGTT against Bivm -0.0737
CCCAACAUAUUUUUUAGCATT against Hmgcll1 -0.506
GCUAAAAUAUUAGGGAAGCTT against Timm29 0.429
GCCAAAUACUUUUUUACCCTT against Slc38a2 0.682
GACAAAACUCAUUGUUCUUTT against Taf11 1.16
GGGAAGUUCAUAUUGAUCCTT against Gsdma 0.691
GGAGUAUGUGGAAUGUCUATT against Creb3l1 -0.903
GGAAACCAGACUUUCCCUATT against Vmn1r43 -0.18
GGAAUCGAGAUAUAAAAGGTT against Olfr352 -1.29
GCCGGUAAAAUUAAGGUGATT against Cyp2j9 -0.13
GGCCAGUAGAUCCUUCUAATT against Fgf16 0.406
GCAGGAGAACUUUUUUAGUTT against Hus1 -1.01
CCCAAUACAUGAGCUUCUGTT against Ch25h -0.209
AGCAGAAAAAGGAAGGCCATT against Xlr3c 0.733
CCCACUGUGAAGAGAGGCATT against Xlr3c -1.41
GGAUAGCUGCCAACACUACTT against Baiap2l2 -0.689
GCUUAUAAAGUAGUGGUUUTT against Wnt2b -0.384
GGCUCAACGGGAUUACUUUTT against Pgd -0.578
GGGCUUAAGGAAUAAACCATT against Phtf2 -0.317
GGUGAAGAUCUGAUAAGAATT against Epb41 -1.44
GGAAAUCUGAGUGUGCACUTT against Pcdhgb1 1.45
GGAUCCUCGGACUAAAAGUTT against Pnma1 -0.228
GCAGAAUGAGUUCAGACGATT against Mgmt 0.36
GGGAAUCUUGGCAUGAUGGTT against Olfr1030 -0.325
GGAAGGAAACUACGAAGGUTT against Edn1 -0.534
GGUGUCAACUUUAUUCUUUTT against Rab1a 0.813
GGAUGGACUUCGUCAUGAATT against Cplx2 0.55
GGGAAACAGAAGUAUCUAUTT against Ar -0.708
GGAAGUGGAAUAUGUCACCTT against Cd300lf -0.206
GGAUAGACUUGAUUCUUGGTT against Emid1 0.491
CAUGAUAGCGAUAGCAAUCTT against Olfr507 0.0127
CGCAUUUUAGUUCAUCUGUTT against Sowahb -0.669
GGCUUCAGCAAAGACAAUGTT against Ache -1.07
GGCCAAUGCCCUUUUUUGATT against Spem2 0.427
GCAUGCGACUCUGUUCUCGTT against Gtf2a2 -0.228
GGUUUUUGAUAAUUGCCAUTT against Gcsh -1.98
GGCUUAUAUCUGAUUGAUGTT against Rom1 -1.17
GGCAAGGAUAAGACAGUAGTT against Hs3st3b1 -0.354
GGAUGAGAAUGGUUAUACUTT against Asz1 0.328
GGUGUAACUGGGCUGCAUGTT against Avpi1 0.269
GGACAGACUGAUUAAGAAATT against Paqr8 -0.569
GGAGGAAAACAAACCACAGTT against Tpbpa 0.0817
GGGACUUUGGGCUAAAUAGTT against Tspan1 -1.32
GGCAACAUGACAAUUGUGGTT against Olfr1215 -0.00863
GCCAGACACUUAAUCCCGUTT against Unc13d 0.147
GGAUCAGUAGCAUUAACAATT against Tcf7l2 0.414
CCGUUCUGGCACAGAACAGTT against A830005F24Rik 1.41
CGGUAUCUACAUCAUAAACTT against Rpsa 0.172
